ELG1 repair inh: blocks ELG1-dependent DNA repair in HEK293T cells; HEK293T ELG1-luciferase reporter, luminescence, 16 h; DNA damage induced by 5-fluorouridine; Potency, µM (top dose mostly 46.1 µM), without a hit: top-dose activity change, negative = inhibition, most hits filed as inhibitors; hit rate 2.3% among 330,000; AID 504467; note: % is set by controls: 0 for no effect and ±100 for the full control effect; nearly all actives have a fitted effect of over 55% in size
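5-Fluorouridine DNA damage + compound/DMSO, 2,000 cells/well, 16 h, 37 °C/5% CO2. ONE-Glo, 30 min RT, luminescence. Readout = decrease in reporter signal.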
Rab9 promoter act: Rab9 promoter activation; Huh7 Rab9 promoter-luciferase reporter, luminescence, 24 h; Potency, µM (top dose mostly 9.22 µM), for inactives: top-dose activation, negative = inhibition, usual class: activators; hit rate 2.8% among 320,000; note: % of control where 0% means no effect; nearly all actives have a fitted effect of over 60% in size
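Measured in stably transfected Huh7 cells bearing a Rab9 promoter–luciferase construct: 24 h compound treatment at 37 °C, followed by luminescence detection.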
FLuc counter: firefly luciferase modulation, counter-screen for miR-21 project; purified FLuc, Km substrates, luminescence inhibition; hit rate 6.9% among 360,000; Potency, µM (series often up to 57.5 µM), without a hit: at the highest dose activity change, negative = inhibition, most hits filed as inhibitors; P08659;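 note: plate controls were vehicle for no effect and reference inhibitor for full effect; nearly all actives have a fitted effect of over 55% in size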
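Purified P. pyralis luciferase, 10 nM final, with Km-level 10 uM D-luciferin and 10 uM ATP in 50 mM Tris acetate pH 7.5, 10 mM Mg acetate, 0.01% Tween-20, 0.05% BSA; 6-point qHTS titration about 60 µM downward; luminescence read.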
SMN2 splice up: SMN2 splice variant enhancement; HEK293 SMN2-luciferase splicing reporter, luminescence, 30-36 h; Potency, µM (doses to about 46.1 µM), for inactives: top-dose activity change, positive = activation, hits mostly activators; hit rate 2.8% among 210,000; note: % of control where 0% means no effect; nearly all actives have a fitted effect of over 55% in size
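HEK293 cells carry an SMN2 […]–luciferase reporter in which exon 7 inclusion puts luciferase in frame. Cells were plated 10-12 h before compound addition, then incubated 30-36 h at 37C. ONE-Glo luminescence was read; sodium butyrate at 4.5 mM final served as control.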
NPC1 prom act: activates the NPC1 promoter | hit rate 2.4% among 320,000 | Potency, µM (top dose mostly 9.22 µM), inactives show at the highest dose activation, hits mostly activators | Huh7 NPC1 promoter luciferase reporter, 24 h | AID 485313; note: % of control where 0% means no effect; nearly all actives have a fitted effect of over 60% in size
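Compounds in DMSO were transferred onto Huh7 NPC1-luciferase reporter cells pre-incubated 2 h; after 24 h at 37 °C, Amplite reagent was dispensed and luminescence recorded 10 min later.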
ELG1 genotoxic: induces genotoxicity in HEK293T cells with luciferase-tagged ELG1 | HEK293T ELG1-luciferase reporter, luminescence, 16 h | Potency, µM (series often up to 46 µM), inactives show at the top dose activity change, positive = activation, actives largely listed as activators | hit rate 1.3% among 330,000 | AID 504466; note: % of control where 0% means no effect; nearly all actives have a fitted effect of over 60% in size
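After overnight (16 hr) compound treatment at 37 °C, ELG1-luciferase HEK293T cells were lysed with ONE-Glo; luminescence quantified 30 min later at room temperature.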
ELG1 FLuc counter: luciferase inhibition in cell-free luciferin readout for ELG1 hits. shares compounds with ELG1 repair inh. hit rate 3% among 350. Potency, µM (series often up to 46.1 µM), without a hit: top-dose activity change, negative = inhibition, usual class: inhibitors. AID 624247. cell-free firefly luciferase luminescence counter-screen, ViewLux; note: % is set by controls: 0 for no effect and ±100 for the full control effect
ELG1 Luc conf: inhibits ELG1-dependent DNA repair in HEK293T cells, confirmed; shares compounds with ELG1 repair inh; HEK293T ELG1-luciferase levels, luminescence; cells co-treated with 5-fluorouridine; Potency, µM (series often up to 46.1 µM), inactives show top-dose activity change, negative = inhibition, actives largely listed as inhibitors; hit rate 68% among 670; note: % is set by controls: 0 for no effect and ±100 for the full control effect; nearly all actives have a fitted effect of over 55% in size
ELG1-Luc MMS: inhibits ELG1-dependent repair under MMS stimulation in HEK293T cells. shares compounds with ELG1 repair inh. Potency, µM (doses to about 46.1 µM), for the others: at the top dose activity change, negative = inhibition, most hits filed as inhibitors. HEK293T luciferase-tagged ELG1 level, MMS stimulated. AID 624249. hit rate 53% among 670; note: % is set by controls: 0 for no effect and ±100 for the full control effect; nearly all actives have a fitted effect of over 60% in size
ELG1 5FU viab: confirmation of ELG1 repair inhibitors: viability with 5FU; shares compounds with ELG1 repair inh; cell viability with 5-FU, ELG1-dependent repair; Potency, µM (top dose mostly 46.1 µM), for inactives: at the top dose activity change, negative = viability loss, usual class: cytotoxic; 670 tested, under 10 active; AID 624250;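 note: ELG1-luc HEK293T cells cotreated with 5-fluorouridine at 10 µM final; viability measured 16 h after compound addition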
ELG1 MMS cell: confirmation of ELG1 repair inhibitors: viability with MMS; shares compounds with ELG1 repair inh; Potency, µM (top dose mostly 46.1 µM), for the others: at the top dose activity change, negative = viability loss, most hits filed as cytotoxic; hit rate 33% among 670; Cell viability with MMS, ELG1-dependent DNA repair; AID 624251;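 note: ELG1-luc HEK293T cells co-treated with 10 µM MMS; viability read 16 h after compound addition; % is set by controls: 0 for no effect and ±100 for the full control effect; nearly all actives have a fitted effect of over 60% in size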
ELG1 unstim viab: affects unstimulated cell viability, ELG1 hit counter-screen; hit rate 8% among 900; shares compounds with ELG1 repair inh; AID 624252; Potency, µM (highest dose often 45.9 µM), without a hit: top-dose activity change, negative = loss of viability, most hits filed as cytotoxic; cell viability counter-screen, unstimulated, luminescence;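 note: compound exposure lasted 16 hours before reading; % is set by controls: 0 for no effect and ±100 for the full control effect; nearly all actives have a fitted effect of over 55% in size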
FLuc enzyme: inhibits purified firefly luciferase, counter-screen for ELG1 hits | shares compounds with ELG1 repair inh | purified firefly luciferase, luminescence counter-screen | hit rate 10% among 350 | Potency, µM (titrated, usually from 57.5 µM), for inactives: at the top dose activity, negative = inhibition, usual class: inhibitors; note: % is set by controls: 0 for no effect and ±100 for the full control effect
The depositor's hits bear a star; u = inconclusive; x = not tested or not shown; [ ] = remark or other dose. Sampled rows, rich in hits. Any-hit rate of the full collection: about 9.3%. Calls come from the whole dose curve; as a rule, active = well fitted curve in the direction sought with a large enough effect; inconclusive = small, poorly fitted or top-dose-only effect, or another doubt; inactive = no such curve, though single readings can be large; an effect the other way counts as inactive or inconclusive. Potency is the fitted concentration of half-maximal effect.

SMILES	ELG1 repair inh	Rab9 promoter act	FLuc counter	SMN2 splice up	NPC1 prom act	ELG1 genotoxic	ELG1 Luc conf	ELG1-Luc MMS	ELG1 5FU viab	ELG1 MMS cell	ELG1 unstim viab	others
Cc1nnsc1NC(=O)OCc1ccc(Cl)cc1Cl	1.9%	2.4%	5.2%	-10.0%	-0.3%	-6.3%	x	x	x	x	x
Cc1cccc(/C=C/c2onc(C)c2S(=O)(=O)N2CCC(C(=O)N3CCC(C)CC3)CC2)c1	1.83µM*	-2.9%	0.2%	x	0.2%	-9.7%	1.25µM*	13.2%	u	-6.0%	u
COc1cc(OC)c2c(-c3cccc(-c4ccc(C#N)cc4)c3)cc(=O)oc2c1	4.61µM*	x	x	x	x	-1.1%	u	7.91µM*	u	7.05µM*	u
O=C(COC(=O)C1CC2C=CC1C2)Nc1c(Br)cc([N+](=O)[O-])cc1Br (stereo unspecified)	4.61µM*	x	x	x	x	-1.8%	7.91µM*	18.1%	u	u	u
Cc1ccccc1OCc1nc2ccccc2c(=O)n1/N=C/c1cn[nH]c1-c1ccccc1	4.61µM*	0.5%	-10.8%	-33.1%	-4.3%	-9.8%	7.06µM*	14.1µM*	u	u	u	ELG1 FLuc counter=-6.5%;FLuc enzyme=-17.9%
Cc1oc(-c2ccc(Cl)cc2)nc1CN1CCCC(C(=O)N2CCN(C(=O)c3ccco3)CC2)C1 (stereo unspecified)	4.11µM*	-23.6%	-1.7%	-88.0%	-24.1%	-21.0%	14.1µM*	1.25µM*	-8.1%	1.58µM*	u
NS(=O)(=O)c1ccc(CCNC(=O)c2cc(-c3cccs3)nc3ccccc23)cc1	u	-5.7%	-17.8%	-4.3%	-3.5%	-12.4%	x	x	x	x	x
O=C(Nc1nc2ccc(Cl)cc2s1)c1cc(=O)c2ccccc2o1	x	x	u	13.7%	x	x	x	x	x	x	x
O=C1c2cccc(OCc3ccc(F)cc3)c2CCN1Cc1ccccc1	u	-15.6%	-4.4%	-52.3%	-10.2%	-1.3%	u	4.45µM*	-10.3%	6.28µM*	u
Cc1ccc2cc3cc(C(=O)NC4CCCCC4)oc3nc2c1	u	u	u	x	u	-3.8%	x	x	x	x	x
CNC(=O)COC(=O)c1cc(-c2ccco2)nc2ccccc12	5.2%	-1.3%	u	x	-5.5%	-3.3%	x	x	x	x	x
O=C(/C=C/c1ccc(F)cc1)NC(=S)NNC(=O)c1cnccn1	2.31µM*	-22.6%	u	x	-16.5%	-5.6%	u	19.9µM*	-8.3%	-14.4%	-13.3%
COc1ccccc1NC(=O)Nc1nc(CC(=O)Nc2ccc(F)c(F)c2)cs1	4.61µM*	-6.2%	-19.0%	x	0.8%	-3.4%	22.3µM*	7.6%	5.9%	-7.4%	u
Cc1ccccc1-n1nc2c(c1NC(=O)c1ccco1)CS(=O)(=O)C2	4.4%	0.1%	2.0%	x	1.2%	0.0%	x	x	x	x	x
O=C(Nc1ccc(-c2csc(Nc3cccc(C(F)(F)F)c3)n2)cc1)c1cc([N+](=O)[O-])cc(C(F)(F)F)c1	u	-1.7%	-0.4%	x	-11.3%	-12.6%	x	x	x	x	x
O=Cc1cn(CC(=O)Nc2ccc(F)cc2)c2ccccc12	3.66µM*	-7.4%	-0.3%	-78.4%	-3.9%	-9.1%	-3.8%	3.15µM*	-3.4%	14.1µM*	-2.6%
Cc1ccc(-c2[nH]ncc2/C=N/n2c(COc3ccccc3)nc3ccccc3c2=O)cc1	5.17µM*	-9.1%	-1.0%	-9.1%	0.6%	-13.1%	3.15µM*	19.9µM*	u	28.1µM*	15.8µM*	ELG1 FLuc counter=-10.6%;FLuc enzyme=u
O=c1c2ccccc2oc2c1oc1ccccc12	u	x	x	x	x	u	x	x	x	x	-14.7%
O=C(N/N=C/c1cccs1)c1cccc(NC(=O)c2ccc(Cl)cc2)c1	-29.4%	-1.3%	-14.2%	-17.2%	-2.6%	u	x	x	x	x	x
CCc1ccc(-c2nc(CN3CCC(C(=O)N4CCN(c5ccccn5)CC4)CC3)c(C)o2)cc1	4.11µM*	-14.5%	-14.8%	x	-9.5%	-5.5%	7.05µM*	7.91µM*	-5.3%	7.91µM*	u
COc1ccc(C(C(=O)NC2CCCCC2)N(Cc2cccs2)C(=O)Cc2c[nH]c3ccccc23)cc1 (stereo unspecified)	u	-5.2%	-4.5%	-20.3%	-1.8%	1.2%	x	x	x	x	x
O=C(CN1CCN(c2ccccc2O)CC1)Nc1ccccc1C(=O)NCCc1ccccc1	u	u	x	x	u	-3.7%	x	x	x	x	x
O=C1CCc2cc(NS(=O)(=O)c3ccccc3)cc3c2N1CC3	28.4%	-1.4%	-7.9%	x	-0.4%	4.11µM*	x	x	x	x	2.7%	ELG1 FLuc counter=25.8%;FLuc enzyme=0.8%
COc1cccc(C(=O)Nc2cnc(NC(=O)c3ccco3)cc2C)c1	27.4%	0.9%	u	18.3%	3.1%	17.3%	x	x	x	x	x
COC(=O)c1ccc(C)c(NC(=S)NCc2ccc(Cl)cc2)c1	1.8%	-1.6%	7.5%	1.6%	-3.3%	0.8%	x	x	x	x	x
CC(=O)n1cc([C@@H]2C=C(C(=O)NCc3ccccc3)O[C@H](OCc3ccc(CO)cc3)C2)c2ccccc21	u	-1.6%	0.8%	x	-2.7%	-6.1%	x	x	x	x	x
Cc1ccc(NC(=S)N2CCC(O)CC2)c(C)c1	-10.1%	-1.0%	-3.1%	-4.1%	-7.7%	-3.5%	x	x	x	x	x

Source: PubChem BioAssay
